According to PubChem BioAssay AID624255 (Broad Institute, 2012):
The whole screen tested about 77,000 compounds, of which about 4,600 (6%) were called active. Inconclusive results (about 1%) are left out. What follows is part of a selection rich in actives, with near analogues and random picks from the rest. Values without a mark were called inactive.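 Rule for the calls: active = mean inhibition above about 93%, with at least 55% of replicates each passing it (limit read from the data, passing the limit was not always enough); inconclusive = only one of those two conditions holds; inactive = neither condition holds.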

Assay: T. cruzi intracellular proliferation inhibitors, primary screen, cell-based, beta-gal Tulahuen parasites, NIH3T3 host, luminescence (AID 624255)
Conditions: T. cruzi beta-gal in NIH3T3, GalScreen luminescence, 90 h; at 8.34 µM; active compounds read high

SMILES	inhibition
Cc1ccc(-c2cnc3c(c2)C(=O)N([C@@H](C)CO)C[C@@H](C)[C@H](CN(C)Cc2ccccc2F)O3)cc1	111% (active)
C[C@H]1CN([C@@H](C)CO)C(=O)CCCn2nncc2CO[C@H]1CN(C)Cc1ccccc1	-4.75%
CN1C(=O)c2cc(NC(=O)c3cnccn3)ccc2OC[C@@H]2O[C@@H](CC(=O)N[C@H]3CCN(Cc4ccccc4)C3)CC[C@H]21	109% (active)
C/C=C/c1cnc2c(c1)C(=O)N([C@H](C)CO)C[C@H](C)[C@@H](CN(C)C(=O)Nc1ccc(C(F)(F)F)cc1)O2	108%
CO[C@@H]1CN(C)C(=O)c2ccc(NS(=O)(=O)c3ccc(C)cc3)cc2OC[C@@H](C)N(Cc2nccs2)C[C@H]1C	41.1%
COCC(=O)N(C)C[C@@H]1Oc2cc(C#CC3CC3)ccc2S(=O)(=O)N([C@H](C)CO)C[C@H]1C	-43%
C[C@H]1CN([C@@H](C)CO)S(=O)(=O)c2ccc(C#CCN(C)C)cc2O[C@H]1CN(C)C(=O)c1ccccc1F	36.4%
CCC(=O)N(C)C[C@H]1Oc2cc(C#CCC(C)C)ccc2S(=O)(=O)N([C@H](C)CO)C[C@H]1C	41.2%
C[C@H](CO)N1C[C@H](C)[C@@H](CN(C)C(=O)CCC(F)(F)F)OCCCC[C@H](C)Oc2ccc(NC(=O)C3CCCCC3)cc2C1=O	39.7%
O=C(C1CCC1)N1C[C@@H]2[C@H](c3ccccc31)[C@H](CO)N2C(=O)c1ccccc1	11.8%
O=C(C1CC1)N1CCCCN2[C@H](C1)[C@@H](c1ccc(-c3cccc(F)c3)cc1)[C@@H]2CO	32.6%
COc1ccc(-c2ccc([C@@H]3[C@@H](CO)N4CCCCN(C(=O)NC(C)C)C[C@H]34)cc2)cc1	73.2%
CO[C@@H]1CC[C@@H]2CCOc3ccc(C#N)cc3C(=O)N(C)C[C@H](c3ccccc3)CC(=O)N(C)C[C@H]1O2	5.08%
CC(C)CC#Cc1ccc2c(c1)O[C@@H](CN(C)C(=O)c1ccccc1F)[C@H](C)CN([C@H](C)CO)S2(=O)=O	54%
O=C(Nc1cccc(F)c1)N[C@@H]1CC[C@@H](CCn2cc(Cc3ccccc3)nn2)O[C@@H]1CO	42.3%
C[C@@H]1CN([C@@H](C)CO)S(=O)(=O)c2ccc(C#Cc3ccc(F)cc3)cc2O[C@H]1CN(C)C(=O)NC1CCCC1	114% (active)
COc1ccc(S(=O)(=O)Nc2ccc3c(c2)C(=O)N([C@H](C)CO)C[C@H](C)[C@H](CN(C)Cc2ccc(C(F)(F)F)cc2)O3)cc1	100% (active)
CC(=O)N1[C@H](CO)[C@@H](c2ccc(-c3ccc(F)cc3)cc2)[C@H]1CNC(=O)C1CC1	-36%
C[C@@H]1CN([C@H](C)CO)C(=O)c2cc(NS(=O)(=O)c3ccc(Cl)cc3)ccc2O[C@@H](C)CCCCO[C@H]1CN(C)Cc1ccccc1	112% (active)
COc1ccccc1C#Cc1ccc([C@@H]2[C@@H](CO)N(C(=O)C3CC3)[C@H]2C#N)cc1	88.6%
CCCC(=O)Nc1ccc2c(c1)OC[C@@H](C)N(CC1CCOCC1)C[C@H](C)[C@H](OC)CN(C)C2=O	7.69%
O=S(=O)(NCC[C@H]1CC[C@@H](NS(=O)(=O)c2cccc(Cl)c2)[C@@H](CO)O1)c1cccc(F)c1	11.3%

SMILES	inhibition
C[C@H]1CN([C@@H](C)CO)S(=O)(=O)c2ccc(C3=CCCC3)cc2O[C@@H]1CN(C)Cc1ccccc1	99.6% (active)
C[C@H](CO)N1C[C@H](C)[C@@H](CN(C)Cc2cccnc2)Oc2cc(C3=CCCC3)ccc2S1(=O)=O	93.1%
C[C@@H]1CN([C@@H](C)CO)S(=O)(=O)c2ccc(/C=C/c3ccccc3)cc2O[C@H]1CN(C)Cc1ccccc1	107% (active)
C[C@@H]1CCCCO[C@H](CN(C)C(=O)Nc2cccc3ccccc23)[C@@H](C)CN([C@@H](C)CO)C(=O)c2cc(NC(=O)Nc3ccc(F)cc3)ccc2O1	91.1%
Cc1ccc(S(=O)(=O)N(C)C[C@@H]2OCCCC[C@H](C)Oc3ccc(NS(=O)(=O)c4cn(C)cn4)cc3C(=O)N([C@H](C)CO)C[C@@H]2C)cc1	39.1%
Cn1cnc(S(=O)(=O)N2C[C@@H](O)COC[C@@H]3O[C@H](CC(=O)NCc4ccc(F)cc4)CC[C@H]32)c1	-30.6%
C[C@H](CO)N1C[C@H](C)[C@H](CN(C)Cc2ccc(C(F)(F)F)cc2)OCCCC[C@H](C)Oc2ccc(NS(=O)(=O)c3ccc(Cl)cc3)cc2C1=O	98.6% (active)
Cc1ccccc1-c1ccc([C@H]2[C@H]3CN(S(=O)(=O)c4ccc(F)cc4)CCCCN3[C@H]2CO)cc1	111% (active)
Cc1ccc(-c2ccc3c(c2)O[C@H](CN(C)C)[C@@H](C)CN([C@@H](C)CO)S3(=O)=O)cc1	71.8%
O=C(C1CCC1)N1CCCCN2[C@H](CO)[C@H](c3ccc(-c4cccc(F)c4)cc3)[C@H]2C1	94.1%
Cn1cnc(S(=O)(=O)N2C[C@H](O)COC[C@@H]3O[C@H](CC(=O)NC4CCCC4)CC[C@H]32)c1	5.65%
COc1cccc(S(=O)(=O)N[C@@H]2CC[C@@H](CCNC(=O)Cc3ccncc3)O[C@H]2CO)c1	80.6%
O=C(Nc1ccccc1)N[C@@H]1CC[C@H](CCNS(=O)(=O)c2ccccc2F)O[C@@H]1CO	-32.8%
Cc1ccccc1S(=O)(=O)N1CC[C@H]2[C@H](CO)Nc3ccc(-c4cccc(F)c4)cc3[C@H]21	100% (active)
Cc1ccc(S(=O)(=O)N(C)C[C@H]2OCCCC[C@H](C)Oc3ccc(NC(=O)Cc4ccccc4)cc3C(=O)N([C@@H](C)CO)C[C@@H]2C)cc1	110% (active)
C[C@H](CO)N1C[C@H](C)[C@H](CN(C)Cc2ccc(Cl)c(Cl)c2)OCCCC[C@H](C)Oc2ccc(NC(=O)NC3CCCCC3)cc2C1=O	86.3%
COc1ccc(S(=O)(=O)Nc2ccc3c(c2)CC(=O)N([C@@H](C)CO)C[C@H](C)[C@@H](CN(C)Cc2ccc(C(=O)O)cc2)O3)cc1	-13.7%
CC=Cc1ccc2n(c1=O)C[C@@H]1[C@@H](CO)[C@H](C(=O)N3CCc4ccccc4C3)N(C(=O)C3CCC3)[C@H]21 (mixture of isomers)	39.9%
COc1ccc(NC(=O)Nc2ccc3c(c2)C(=O)N([C@H](C)CO)C[C@H](C)[C@H](CN(C)Cc2ccncc2)OCCCC[C@H](C)O3)cc1	97.9%
COCC(=O)N1CCCCN2[C@H](CO)[C@@H](c3ccc(-c4ccc(OC)cc4)cc3)[C@@H]2C1	4.91%
CO[C@@H]1CC[C@@H]2CCOc3ccc(C#N)cc3C(=O)N(C)C[C@@H](C)C(=O)N(C)C[C@@H]1O2	9.86%
COc1ccc(C#Cc2cnc3c(c2)C(=O)N([C@H](C)CO)C[C@H](C)[C@H](CN(C)S(=O)(=O)c2ccc(F)cc2)O3)cc1OC	104%

SMILES	inhibition
C[C@@H]1CCCCO[C@@H](CN(C)C(=O)NC2CCCCC2)[C@@H](C)CN([C@@H](C)CO)C(=O)c2cc(NC(=O)C3CCCCC3)ccc2O1	69.2%
O=C(c1cccnc1)N1CC[C@H]2[C@H](CO)Nc3ccc(-c4ccc(F)cc4)cc3[C@H]21	74.7%
O=C(C[C@@H]1C[C@H]2c3cc(NC(=O)C4CCC4)ccc3O[C@H]2[C@@H](CO)O1)NCc1ccc2c(c1)OCO2	106% (active)
O=C(Nc1cccc(Cl)c1)N1C[C@@H]2[C@H](c3ccccc31)[C@H](CO)N2C(=O)C1CC1	45%
CC(C)(C)[S@](=O)N1Cc2cc(C(=O)N3CCCCC3)nc(-c3cccc(-c4ccccc4F)c3)c2[C@@H]1CCO	23.3%
CN1CCN(C(=O)C[C@H]2CC[C@H]3[C@H](COc4ccc(NC(=O)C5CC5)cc4C(=O)N3C)O2)CC1	14.2%
O=C(C[C@@H]1CC[C@H]2[C@@H](COC[C@@H](O)CN2C(=O)c2ccc3c(c2)OCO3)O1)NC1Cc2ccccc2C1	-11.4%
N#C[C@H]1[C@@H](c2ccc(C3=CCCCC3)cc2)[C@@H](CO)N1C(=O)Cc1ccncc1	57.5%
C[C@@H]1CN([C@H](C)CO)S(=O)(=O)c2ccc(C#CC(C)(C)O)cc2O[C@@H]1CN(C)Cc1ccccc1	34.1%
COc1ccc(S(=O)(=O)Nc2ccc3c(c2)C(=O)N([C@@H](C)CO)C[C@H](C)[C@@H](CN(C)Cc2ccc(C(F)(F)F)cc2)O3)cc1	105% (active)
O=C(Nc1cc(F)ccc1F)N1CCCCN2[C@H](C1)[C@H](c1ccc(-c3cccnc3)cc1)[C@@H]2CO	89.5%
COC(=O)C[C@@H]1CC[C@@H]2[C@H](COc3ccc(NS(=O)(=O)c4ccccc4F)cc3C(=O)N2C)O1	27.2%
CCN(C[C@@H]1[C@@H](c2ccccc2)[C@H](CO)N1C(C)=O)C(=O)NC(C)C	7.85%
CCCC#Cc1cnc2c(c1)C(=O)N([C@H](C)CO)C[C@H](C)[C@H](CN(C)C(=O)c1cnccn1)O2	-48.3%
Cc1noc(C)c1S(=O)(=O)Nc1ccc2c(c1)C(=O)N([C@@H](C)CO)C[C@@H](C)[C@H](CN(C)C(=O)Nc1cccc3ccccc13)O2	-148%
C[C@@H]1CCCCO[C@H](CN(C)C(=O)CCCN(C)C)[C@H](C)CN([C@H](C)CO)C(=O)c2cc(NC(=O)CCC(F)(F)F)ccc2O1	16.6%
O=C(Nc1ccccc1)[C@@H]1[C@@H](CO)[C@@H]2Cn3c(cccc3=O)[C@@H]2N1C(=O)C1CC1	90.7%
C[C@@H](O)C#Cc1ccc([C@@H]2[C@H]3CN(C(=O)c4ccc5c(c4)OCO5)CCCCN3[C@H]2CO)cc1	71.8%
CN1C(=O)c2cc(NC(=O)c3cnccn3)ccc2OC[C@@H]2O[C@H](CC(=O)NC3CCC3)CC[C@@H]21	7.25%
CCCC#Cc1cnc2c(c1)C(=O)N([C@H](C)CO)C[C@H](C)[C@H](CN(C)C(=O)Cc1ccncc1)O2	-5.16%
